From PubChem BioAssay (NCI)
Compounds without any hit were thinned out: in the full panel of roughly 83,000, 20% have a hit.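 Results are percent growth after 48 hours of single-concentration exposure. 100 means growth as in untreated cells, lower positive values show inhibition; negative values down to -100 show cell death.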 Activity calls are given as the source filed them. The calls were made as follows: active = growth percent below 10; inactive = the rest.

How the values were obtained:
Assay in all cases: NCI-60 one-dose screen, 48 h (100 = growth as untreated, 0 = no growth, -100 = all killed)
Conditions in all cases: 10 µM unless noted
[1] = system: MOLT-4 leukemia
[2] = system: SR leukemia
[3] = system: RPMI-8226 leukemia
[4] = system: OVCAR-8 ovarian
[5] = system: OVCAR-5 ovarian
[6] = system: OVCAR-4 ovarian
[7] = system: SK-OV-3 ovarian
[8] = system: IGROV1 ovarian
[9] = system: OVCAR-3 ovarian
[10] = system: HS 578T breast
[11] = system: NCI/ADR-RES ovarian
[12] = system: T-47D breast
[13] = system: BT-549 breast
[14] = system: MDA-MB-435 melanoma
[15] = system: SW-620 colon
[16] = system: MCF7 breast
[17] = system: HCT-116 colon
[18] = system: HCC-2998 colon
[19] = system: KM12 colon

Measured: growth

CC(C)(C)N1CC1C#N (configuration not stated)
inactive: [1] 98.4% | [2] 97.6% | [3] 99.2% | [4] 103% | [5] 99.5% | [6] 119% | [7] 101% | [8] 103% | [9] 101% | [10] 104% | [11] 106% | [12] 89.3% | [13] 103% | [14] 108% | [15] 103% | [16] 100% | [17] 100% | [18] 98.8% | [19] 99.2%

O=C(O)C(O)C(O)C1[O][Sb]([c]2ccc([N+](=O)[O-])cc2)[O]C1CO (configuration not stated)
inactive: [1] 98.2% | [2] 102% | [3] 99.2% | [4] 105% | [5] 103% | [6] 112% | [7] 129% | [8] 111% | [9] 114% | [10] 93.8% | [11] 111% | [12] 109% | [13] 114% | [14] 107% | [15] 103% | [16] 93.9% | [17] 104% | [18] 105% | [19] 108%

CCOP(=O)(Cc1ccc(C#N)cc1)OCC
inactive: [1] 94.8% | [2] 89% | [3] 103% | [4] 94.3% | [5] 106% | [6] 104% | [7] 102% | [8] 118% | [9] 110% | [10] 105% | [11] 108% | [12] 101% | [13] 109% | [14] 114% | [15] 99.9% | [16] 88.6% | [17] 84.5% | [18] 110% | [19] 107%

CN1C(=O)C23CC4(C56CC78SSC(CO)(C(=O)N7C5Nc5ccccc56)N(C)C8=O)c5ccccc5NC4N2C(=O)C1(CO)SS3 (configuration not stated)
active: [1] -62.2% | [2] -75.8% | [3] -25.8% | [4] -94.7% | [5] -77.7% | [6] -94.5% | [7] -98.6% | [8] -100% | [9] -97.8% | [10] -54.5% | [11] -23.4% | [12] -92.4% | [13] -99.1% | [14] -87% | [15] -78.5% | [16] -68.1% | [17] -78.5% | [18] -94.2% | [19] -82.9%

CNC(=O)Oc1ccc2c(c1)OCO2
inactive: [1] 94.3% | [2] 91.4% | [3] 115% | [4] 101% | [5] 106% | [6] 116% | [7] 116% | [8] 104% | [9] 119% | [10] 109% | [11] 109% | [12] 99.9% | [13] 97.1% | [14] 103% | [15] 107% | [16] 95.7% | [17] 111% | [18] 106% | [19] 101%

NC(=O)CNc1ccc([As]=[As]c2ccc(NCC(N)=O)cc2)cc1 (configuration not stated)
active: [8] 8.16% | [9] -41.5%
inactive: [1] 58.8% | [2] 14% | [3] 13.5% | [4] 61.2% | [5] 74.6% | [6] 60.6% | [7] 93.7% | [10] 10.5% | [11] 65.6% | [12] 33.3% | [13] 31.6% | [14] 61.7% | [15] 24.6% | [16] 22.9% | [17] 54.7% | [18] 79.1% | [19] 88.5%

CC12CC=CCC1CCC1C2CCC2(C)C(c3ccc(=O)oc3)CCC12O (configuration not stated)
active: [1] -15.7% | [2] -3.66% | [3] -9.88% | [4] -41.8% | [5] -80.6% | [6] -48.1% | [7] -8.44% | [8] -12.3% | [9] -76.8% | [10] -18.5% | [11] -41.1% | [12] -4.1% | [13] -65.4% | [14] -89.1% | [15] -58.9% | [16] -21.6% | [17] -67.1% | [18] -10.9% | [19] -49.5%

c1ccc(Nc2nc(-c3ccccc3)c[se]2)cc1
active: [12] 6.3%
inactive: [1] 76.2% | [2] 79.6% | [3] 86.6% | [4] 96.3% | [5] 96.7% | [6] 75.6% | [7] 86.4% | [8] 68.8% | [9] 93.5% | [10] 89.6% | [11] 97.3% | [13] 87.4% | [14] 104% | [15] 98.8% | [16] 61% | [17] 86.3% | [18] 86.5% | [19] 71.8%
